According to PubChem BioAssay (Tox21):
Results filed as inconclusive are left out. Calls of active or inactive are those of the source. Unless noted, calls come from the whole dose curve; as a rule, active = well fitted curve in the direction sought with a large enough effect in the repeat runs; inconclusive = weak or mixed curves; inactive = no such curve, though single readings can be large; an effect the other way counts as inactive or inconclusive.

Legend:
[1] = qHTS assay to identify small molecule agonists of the estrogen receptor alpha (ER-alpha) signaling pathway in the presence of an antagonist - cell viability counter screen (AID 1259386);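 note: series mostly up to about 92 µM; cells exposed to compounds for 22 h at 37 °C before the viability read; nearly all actives have a fitted effect of over 30% in size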
Procedure, shortened: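 ICI-182,780 at 10.0nM final accompanies the compound titration (15 concentrations, 22hr, 37C) on VM7Luc4E2 cells. The CellTiter-Fluor fluorescence readout runs in the same wells as the luciferase assay.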

[2] = target: Progesterone receptor (Homo sapiens) (UniProt P06401); test: qHTS assay to identify small molecule antagonists of the progesterone receptor (PR) signaling pathway (AID 1346795; active = well fitted inhibition curve with a large enough effect in the signal ratio in the repeat runs, not every such curve was filed as active; the % refers to the signal ratio)
Procedure, shortened: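 Read-out is fluorescence from the LiveBLAzer B/G FRET substrate, cleaved by a UAS-controlled beta-lactamase in PR-UAS-bla HEK293T cells after 16 hr exposure to compound plus 1 nM promegestone (final), followed by 2 hr at room temperature.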

[3] = qHTS assay to identify small molecule antagonists of the progesterone receptor (PR) signaling pathway - cell viability counter screen (AID 1346798);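 note: HEK293T PR-UAS-bla cells stimulated with the agonist R5020; series mostly up to about 92 µM; nearly all actives have a fitted effect of over 50% in size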
Procedure, shortened: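 HEK293T PR-UAS-bla, 2% charcoal-stripped FBS; 4 hr pre-plate; cpd + R5020, 16 h 37C; LiveBLAzer read first; then CellTiter-Glo 30 min RT, luminescence.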

[4] = qHTS assay to identify small molecule agonists of the progesterone receptor (PR) signaling pathway - cell viability counter screen (AID 1346799; calls by dose curve; note: nearly all actives have a fitted effect of over 45% in size)
Procedure, shortened: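 Luminescence from CellTiter-Glo, added after the beta-lactamase FRET read in the same wells, gave cytotoxicity in PR-UAS-bla HEK293T cells treated with compounds for 16 hr at 37C.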

[5] = qHTS assay to identify small molecule antagonists of the TGF-beta/Smad signaling pathway - cell viability counter screen (AID 1346824); note: nearly all actives have a fitted effect of over 50% in size
Procedure, shortened: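 Cytotoxicity counter-screen run in the same wells as the beta-lactamase Smad reporter read: CellTiter-Glo luminescence after 30 min at room temperature. HEK 293T SBE-bla cells had 5 hr compound exposure at 37 C with TGF-beta1 (0.25 ng/mL stock).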

[6] = qHTS assay to identify small molecule agonists of the TGF-beta/Smad signaling pathway - cell viability counter screen (AID 1346829); note: top concentration of the series differs between compounds; nearly all actives have a fitted effect of over 45% in size
Procedure, shortened: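 Tox21 qHTS format: SBE-bla HEK 293T cells treated with DMSO-dissolved compounds for 5 hr; CellTiter-Glo luminescence after 30 min at room temperature.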

[7] = qHTS assay to identify small molecule agonists of the TGF-beta/Smad signaling pathway (AID 1346859; active = well fitted activation curve with a large enough effect in the signal ratio in the repeat runs, not every such curve was filed as active; the % refers to the signal ratio; note: series mostly up to about 77 µM)
Procedure, shortened: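 SBE-bla HEK 293T, 4,000 cells/well, plated o/n; cpd in DMSO, 5 hr, 37 C/5% CO2; B/G FRET substrate 2 hr RT; ex 405, em 460/530 nm.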

[8] = Human pregnane X receptor (PXR) small molecule agonists, qHTS cell viability counter screen (AID 1346977); note: nearly all actives have a fitted effect of over 50% in size
Procedure, shortened: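 PXR-Luc HepG2, 2,000 cells/well, 5% charcoal-stripped FBS; 5hr settle; cpd 24hr, 37C/5% CO2; CellTiter-Fluor at 23hr, read 1hr later (fluorescence).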

[9] = Caspase-3/7 induction in HepG2 cells by small molecules, qHTS assay (AID 1346978); note: nearly all actives have a fitted effect of over 15% in size
Procedure, shortened: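 Caspase-3/7 induction was measured by Caspase-Glo 3/7 luminescence (30 min, room temperature) after a 17 hr compound exposure of wild-type HepG2 cells seeded at 2,000 per well and pre-incubated 5 hr.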

[10] = Caspase-3/7 induction in CHO-K1 cells by small molecules, qHTS cell viability counter screen (AID 1346979); note: nearly all actives have a fitted effect of over 35% in size
Procedure, shortened: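 Cells (CHO-K1, wild type) are plated at 1,500 per well and incubated 5hr. Test compounds in DMSO are then pinned in, followed by 16hr at 37C and 5% CO2. Viability is read by CellTiter-Fluor fluorescence after 1hr.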

[11] = Caspase-3/7 induction in CHO-K1 cells by small molecules, qHTS assay (AID 1346980); note: nearly all actives have a fitted effect of over 15% in size
Procedure, shortened: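 Luminescent Caspase-Glo 3/7 read (30min, room temperature) quantified apoptosis induction. Cells were wild-type CHO-K1, treated with compound for 17hr at 37 C and 5% CO2.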

[12] = target: Nuclear receptor subfamily 1 group I member 2 (Homo sapiens) (UniProt O75469); test: Human pregnane X receptor (PXR) small molecule agonists, qHTS assay (AID 1346982); note: nearly all actives have a fitted effect of over 35% in size; note: potency is the fitted concentration of half-maximal effect
Procedure, shortened: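 We seeded PXR-Luc HepG2 cells in assay medium containing 5% charcoal-stripped FBS, added compounds 5 hr later, incubated 24 hr, and read luminescence with ONE-Glo reagent.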

[13] = target: Nuclear receptor subfamily 1 group I member 2 (Rattus norvegicus) (UniProt Q9R1A7); test: Rat pregnane X receptor (rPXR) activation by small molecules, qHTS assay (AID 1346983); conditions: rPXR luciferase reporter cells, One-Glo luminescence, 24 h; max activation: hits give high values; note: nearly all actives have a fitted effect of over 20% in size; note: potency is the fitted concentration of half-maximal effect
Procedure, shortened: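 Luminescent readout (One-Glo luciferase, 30 min room temperature) followed 24 hr compound treatment at 37 C of rPXR cells plated 2,000 per well and preincubated 5hr; qHTS format with compounds delivered in DMSO.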

[14] = target: Nuclear receptor subfamily 1 group I member 2 (Homo sapiens) (UniProt O75469); test: Human pregnane X receptor (PXR) activation by small molecules, qHTS assay (AID 1346985); note: nearly all actives have a fitted effect of over 40% in size; note: potency is the fitted concentration of half-maximal effect
Procedure, shortened: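 DPX-2 cells (HepG2 co-transfected with a PXR response element and a CYP3A4-promoter luciferase construct) were seeded at 2,000 per well, rested 5 hr at 37C, then exposed to DMSO-dissolved compounds for 24 hr. Activation was read as luciferase luminescence.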

[15] = target: Progesterone receptor (Homo sapiens) (UniProt P06401); test: qHTS assay to identify small molecule agonists of the progesterone receptor (PR) signaling pathway (AID 1346784; calls by dose curve; note: nearly all actives have a fitted effect of over 30% in size)
Procedure, shortened: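 Beta-lactamase reporter read-out: after 16 hr compound treatment at 37C and a further 2 hr at room temperature with LiveBLAzer B/G FRET substrate, fluorescence was measured in PR-UAS-bla HEK 293T cells grown in 2% charcoal-stripped serum.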

[16] = target: Thyrotropin-releasing hormone receptor (Homo sapiens) (UniProt P34981); test: qHTS assay to identify small molecule antagonists of the thyrotropin-releasing hormone receptor (TRHR) signaling pathway (AID 1346877; active = well fitted inhibition curve with a large enough effect in the repeat runs, not every such curve was filed as active; note: series mostly up to about 51 µM)
Procedure, shortened: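 Screening used HEK293 cells engineered with TRHR, with a brief 5 min room-temperature compound exposure preceding addition of TRH to 1 nM. The read-out was kinetic calcium-dye fluorescence, concentration-response from 15 doses in triplicate.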

[17] = target: Thyrotropin-releasing hormone receptor (Homo sapiens) (UniProt P34981); test: qHTS assay to identify small molecule agonists of the thyrotropin-releasing hormone receptor (TRHR) signaling pathway (AID 1346891; calls by dose curve; note: series mostly up to about 58 µM)
Procedure, shortened: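 Intracellular calcium rise, read as fluorescence every second for 3 min, served as the agonist signal in dye-loaded HEK293 cells expressing TRHR; each compound ran at 15 concentrations in triplicate.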

[18] = Caspase-3/7 induction in HepG2 cells by small molecules, qHTS cell viability counter screen (AID 1346981); note: series mostly up to about 92 µM; nearly all actives have a fitted effect of over 30% in size
Procedure, shortened: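 Multiplexed with the caspase-3/7 assay: HepG2 cells, 16 hr compound treatment, CellTiter-Fluor viability detection by fluorescence.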

[19] = target: Cytochrome P450 2D6 (Homo sapiens) (UniProt P10635); test: Cytochrome P450 Family 2 Subfamily D Member 6 (CYP2D6) small molecule antagonists: luciferase reporter qHTS assay (AID 1671196); note: series mostly up to about 120 µM; nearly all actives have a fitted effect of over 50% in size
Procedure, shortened: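 Luminescence (RLU), read 20 min after detection reagent, indicated CYP2D6 conversion of proluciferin to luciferin during a 1 h NADPH-dependent reaction at room temperature.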

[20] = target: Nuclear receptor subfamily 1 group I member 2 (Homo sapiens) (UniProt O75469); test: CYP3A4 induction through human pregnane X receptor (PXR) by small molecules, qHTS assay (AID 1346984); note: nearly all actives have a fitted effect of over 40% in size
Procedure, shortened: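 qHTS, concentration-response format: HepG2 DPX-2 line, PXR/CYP3A4-luc. Exposure 24 h, 37C. Substrate Luciferin-IPA 3uM final, 3 h. Detection One-Glo, 30 min RT.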
% is set by controls: 0 for no effect and ±100 for the full control effect.

Sequence of Progesterone receptor (Homo sapiens) (P06401 whole entry, looked up): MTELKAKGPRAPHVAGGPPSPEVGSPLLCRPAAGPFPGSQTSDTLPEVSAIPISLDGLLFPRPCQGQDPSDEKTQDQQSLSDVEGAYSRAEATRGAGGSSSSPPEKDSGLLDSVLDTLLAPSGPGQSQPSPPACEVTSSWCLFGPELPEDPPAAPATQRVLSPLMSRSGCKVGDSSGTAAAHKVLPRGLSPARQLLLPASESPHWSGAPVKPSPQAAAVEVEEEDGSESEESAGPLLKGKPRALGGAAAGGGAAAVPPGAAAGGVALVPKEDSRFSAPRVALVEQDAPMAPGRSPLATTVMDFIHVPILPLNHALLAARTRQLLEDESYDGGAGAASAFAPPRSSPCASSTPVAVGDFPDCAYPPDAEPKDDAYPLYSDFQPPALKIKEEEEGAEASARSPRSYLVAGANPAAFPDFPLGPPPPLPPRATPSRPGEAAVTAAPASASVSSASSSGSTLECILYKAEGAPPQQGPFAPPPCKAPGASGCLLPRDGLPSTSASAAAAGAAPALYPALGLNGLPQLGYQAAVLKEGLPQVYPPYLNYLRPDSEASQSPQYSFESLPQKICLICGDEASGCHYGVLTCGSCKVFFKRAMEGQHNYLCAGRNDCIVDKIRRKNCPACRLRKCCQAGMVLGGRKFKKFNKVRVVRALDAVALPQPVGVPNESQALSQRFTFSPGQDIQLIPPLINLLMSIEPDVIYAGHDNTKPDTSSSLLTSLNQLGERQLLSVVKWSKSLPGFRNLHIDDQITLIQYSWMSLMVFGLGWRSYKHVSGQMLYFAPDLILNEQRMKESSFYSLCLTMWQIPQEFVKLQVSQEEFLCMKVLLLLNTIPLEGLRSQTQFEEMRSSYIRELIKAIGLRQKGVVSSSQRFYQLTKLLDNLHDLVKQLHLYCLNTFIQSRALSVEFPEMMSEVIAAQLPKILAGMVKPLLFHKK
Sequence of Nuclear receptor subfamily 1 group I member 2 (Homo sapiens) (O75469 whole entry, looked up): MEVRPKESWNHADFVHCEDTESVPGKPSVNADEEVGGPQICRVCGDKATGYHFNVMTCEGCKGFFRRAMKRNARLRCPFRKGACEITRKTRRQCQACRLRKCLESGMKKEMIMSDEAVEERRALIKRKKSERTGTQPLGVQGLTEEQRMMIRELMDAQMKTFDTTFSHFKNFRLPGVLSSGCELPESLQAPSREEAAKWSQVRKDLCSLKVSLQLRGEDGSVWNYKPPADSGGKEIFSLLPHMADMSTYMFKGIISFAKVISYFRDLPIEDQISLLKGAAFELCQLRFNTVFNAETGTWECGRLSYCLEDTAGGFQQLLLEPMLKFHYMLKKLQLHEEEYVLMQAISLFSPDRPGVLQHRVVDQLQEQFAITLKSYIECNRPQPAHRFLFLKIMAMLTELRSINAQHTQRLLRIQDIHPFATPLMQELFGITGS
Sequence of Cytochrome P450 2D6 (Homo sapiens) (P10635 whole entry, looked up): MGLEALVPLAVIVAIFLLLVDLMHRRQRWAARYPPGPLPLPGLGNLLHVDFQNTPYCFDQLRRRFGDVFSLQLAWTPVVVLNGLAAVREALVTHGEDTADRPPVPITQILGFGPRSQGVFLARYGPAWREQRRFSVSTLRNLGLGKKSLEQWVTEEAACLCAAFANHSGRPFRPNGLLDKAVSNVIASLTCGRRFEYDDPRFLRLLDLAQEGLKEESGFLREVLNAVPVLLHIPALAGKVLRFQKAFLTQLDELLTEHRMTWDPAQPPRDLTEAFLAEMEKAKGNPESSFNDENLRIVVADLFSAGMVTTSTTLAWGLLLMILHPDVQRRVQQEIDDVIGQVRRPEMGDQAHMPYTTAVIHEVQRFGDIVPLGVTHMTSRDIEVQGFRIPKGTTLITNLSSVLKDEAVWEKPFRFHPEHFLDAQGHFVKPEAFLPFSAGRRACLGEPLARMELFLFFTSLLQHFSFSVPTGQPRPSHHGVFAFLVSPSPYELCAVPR
Sequence of Thyrotropin-releasing hormone receptor (Homo sapiens) (P34981 whole entry, looked up): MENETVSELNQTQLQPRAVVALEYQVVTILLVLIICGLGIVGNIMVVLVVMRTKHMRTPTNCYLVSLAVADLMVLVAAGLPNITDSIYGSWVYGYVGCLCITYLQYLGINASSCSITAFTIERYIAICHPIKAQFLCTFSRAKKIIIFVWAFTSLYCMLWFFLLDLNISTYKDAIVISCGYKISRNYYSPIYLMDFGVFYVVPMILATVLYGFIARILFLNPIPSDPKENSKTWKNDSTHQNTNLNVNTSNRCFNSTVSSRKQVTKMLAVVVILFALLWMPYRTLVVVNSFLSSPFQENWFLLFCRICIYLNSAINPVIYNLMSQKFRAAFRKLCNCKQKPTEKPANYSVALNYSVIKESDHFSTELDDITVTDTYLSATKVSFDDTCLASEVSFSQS
Sequence of Nuclear receptor subfamily 1 group I member 2 (Rattus norvegicus) (Q9R1A7 whole entry, looked up): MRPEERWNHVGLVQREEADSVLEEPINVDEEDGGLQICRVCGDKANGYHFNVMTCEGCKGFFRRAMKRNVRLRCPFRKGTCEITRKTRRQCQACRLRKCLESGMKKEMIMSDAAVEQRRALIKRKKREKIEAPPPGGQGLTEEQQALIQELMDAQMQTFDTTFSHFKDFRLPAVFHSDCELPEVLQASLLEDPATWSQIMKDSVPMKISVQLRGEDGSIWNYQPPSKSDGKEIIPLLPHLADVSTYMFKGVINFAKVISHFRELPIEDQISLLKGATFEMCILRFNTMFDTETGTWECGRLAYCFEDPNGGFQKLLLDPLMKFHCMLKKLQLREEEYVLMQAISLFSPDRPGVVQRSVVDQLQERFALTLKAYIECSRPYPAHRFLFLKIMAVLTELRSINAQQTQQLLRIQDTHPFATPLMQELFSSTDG

CC1(C)O[C@@H]2C[C@H]3[C@@H]4CCC5=CC(=O)CC[C@]5(C)[C@@]4(F)[C@@H](O)C[C@]3(C)[C@]2(C(=O)CCl)O1
inactive: Potency [1] | Potency [2] | Potency [3] | Potency [4] | outcome [5] | outcome [6] | outcome [7] | Potency [8] | Potency [9] | Potency [10] | outcome [11]
active: Potency [12] 9.44 µM | Potency [13] 1 µM | Potency [14] 5.01 µM

C=CC1CO1 (stereo not drawn)
inactive: Potency [15] | Potency [2] | Potency [3] | Potency [4] | outcome [5] | outcome [6] | outcome [7] | outcome [16] | Potency [17] | Potency [8] | Potency [9] | Potency [10] | outcome [11] | Potency [18] | Potency [12] | Potency [19]

CN1CCN(N)CC1
inactive: Potency [15] | Potency [2] | Potency [3] | Potency [4] | outcome [5] | outcome [6] | outcome [7] | outcome [16] | Potency [17] | Potency [8] | Potency [9] | Potency [10] | outcome [11] | Potency [18] | Potency [12] | Potency [19]

O=S(=O)(O)C(F)(F)F
inactive: Potency [1] | Potency [15] | Potency [4] | outcome [5] | outcome [7] | outcome [16] | Potency [17] | Potency [8] | Potency [9] | outcome [11] | Potency [18] | Potency [12]

O=C(O)c1cccc(Cl)c1Cl
inactive: Potency [1] | Potency [3] | Potency [4] | outcome [5] | outcome [7] | Potency [8] | Potency [9] | Potency [10] | outcome [11] | Potency [18] | Potency [12]

CCOC(=O)c1ccccc1O
inactive: Potency [1] | Potency [3] | Potency [4] | outcome [6] | outcome [16] | Potency [17] | Potency [8] | Potency [9] | Potency [10] | outcome [11] | Potency [18] | Potency [12] | max activation [13] -7.66% | Potency [20] | Potency [14] | Potency [19]

CCCCC(=O)O[C@]1(C(=O)CO)[C@H](C)C[C@H]2[C@@H]3CCC4=CC(=O)C=C[C@]4(C)[C@@]3(F)[C@@H](O)C[C@@]21C
inactive: Potency [1] | Potency [2] | Potency [3] | outcome [5] | outcome [6] | outcome [7] | Potency [8] | Potency [9] | Potency [10] | outcome [11] | Potency [18] | Potency [12] | Potency [20]
